hNpr1 antagonist: antagonists of human natriuretic peptide receptor Npr1; Potency, µM (highest dose often 46.3 µM), for the others: top-dose activity change, negative = inhibition, usual class: inhibitors; 76,000 tested, 1.6% active; AID 1347048; HEK293 hNpr1 GloSensor cGMP, ANP-stimulated luminescence; calls by dose curve; note: nearly all actives have a fitted effect of over 60% in size
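Compound pre-incubated 30 min at room temperature on GloSensor-loaded HEK293 cells stably carrying hNpr1 and the pGS-40F cGMP biosensor. Stimulation uses hNppA at 0.1 nM final; luminescence is taken at baseline and 20 min post-agonist.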
HEK cytotox: kills HEK 293 cells. HEK 293 viability, ATP luminescence (CellTiter-Glo), 48-72 h. Potency, µM (top dose mostly 115 µM), for the others: top-dose activity change, negative = cytotoxicity, most hits filed as inhibitors. 94,000 tested, 6.6% active. AID 1345083; note: nearly all actives have a fitted effect of over 60% in size
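250 HEK 293 cells/well; compound by pintool; incubated 48 or 72 hr at 37 degree Celsius; CellTiter-Glo added, 10 min RT, luminescence imaged.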
3T3 cytotox: kills NIH 3T3 cells; Potency, µM (doses to about 96.7 µM), inactives show at the top dose activity change, negative = cytotoxicity, usual class: inhibitors; AID 1345082; 94,000 tested, 4.3% active; NIH 3T3 viability, CellTiter-Glo ATP luminescence, 48-72 h; note: nearly all actives have a fitted effect of over 55% in size
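Cells were seeded at 400 per well, treated with pin-transferred compound, and kept 48 or 72 hr at 37 °C before CellTiter-Glo addition and luminescence imaging of cellular ATP.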
FLuc inh: inhibitors of firefly (Photinus pyralis) luciferase; purified P. pyralis luciferase, luminescence, biochemical; Potency, µM (doses to about 115 µM), most hits filed as inhibitors; 76,000 tested, 2.5% active; note: nearly all actives have a fitted effect of over 65% in size
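Inhibitors were tested against purified firefly luciferase in a biochemical, low-substrate format (both substrates at 10uM) and luminescence measured with a CCD imager.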
An asterisk follows results filed as active; i = inactive; u = inconclusive; x = not tested or not shown; [ ] = another dose, or the depositor's remark. A selection: hits, their analogues and other compounds. The true share with any hit is near 11%. Unless noted, calls come from the whole dose curve; as a rule, active = well fitted curve in the direction sought with a large enough effect; inconclusive = small, poorly fitted or top-dose-only effect, or another doubt; inactive = no such curve, though single readings can be large; an effect the other way counts as inactive or inconclusive. % is set by controls: 0 for no effect and ±100 for the full control effect; potency is the fitted concentration of half-maximal effect.

SMILES | hNpr1 antagonist | HEK cytotox | 3T3 cytotox | FLuc inh
COc1cc2c(cc1Oc1ccccc1)NC(=O)C21CCN(C(=O)c2ccnn2C)CC1 | u | 70.8µM* | u | i
O=C(NCc1ccccc1)[C@H]1CN2CCC1C[C@@H]2Cn1cc(CC2CCCCC2)nn1 (some centres undefined) | -1.0%[70.6 µM] | 4.4%[172 µM] | 1.5%[174 µM] | i
CC[C@H]1CN2CC[C@H]1C[C@@H]2CNC(=O)Nc1cc(OC)cc(OC)c1 | 1.8%[70.6 µM] | -39.6%[172 µM] | u | i
COc1cc2c(cc1OCc1ccccc1)N(C(=O)c1cnn(C)c1)CC21CCN(C)CC1 | -0.6% | u | u | i
O=C(Nc1ccc2n(c1=O)C[C@H]1C[C@@H]2CN(Cc2ccc(F)cc2)C1)c1cccs1 | u | 25.1µM* | u | u
O=C(Nc1ccccc1)Nc1ccc2n(c1=O)C[C@H]1C[C@@H]2CN(C(=O)c2cccs2)C1 | -1.5%[70.6 µM] | u | u | 5.62µM*
C#C[C@H]1CN2CC[C@H]1C[C@@H]2CNCc1ccc(OC)cc1 | 5.2%[70.6 µM] | u | u | i
COc1cc2c(cc1OCc1ccccc1)N(C(=O)c1ccc3[nH]ccc3c1)CC21CCN(C)CC1 | -2.2% | 35.5µM* | 22.4µM* | i
CC1=NOC2(CCN(Cc3ccccc3)C2)C1 (centres undefined) | 7.0%[70.6 µM] | i | -7.1%[174 µM] | i
C=C[C@H]1CN2CC[C@H]1C[C@@H]2CNC(=O)Nc1cccc(SC)c1 | -2.2%[70.6 µM] | u | u | i
C=C[C@H]1CN2CC[C@H]1C[C@@H]2CNC(=O)Nc1ccc(C(C)(C)C)cc1 | 5.0%[70.6 µM] | 31.6µM* | 35.5µM* | i
CN1CCN(C(=O)Cc2cccn2-c2ccc(Cl)cc2)CC1 | 4.6% | -7.2% | i | i
O=C(Nc1ccc2n(c1=O)C[C@H]1C[C@@H]2CN(C(=O)COc2ccccc2)C1)c1cccs1 | -5.7% | u | u | i
CCN1CCN(c2ccc(Cl)nn2)C(=O)C1 | 7.3%[70.6 µM] | i | -6.1%[138 µM] | i
Cc1nc(-c2ccc(N(C)C)cc2)cc([C@H]2CN3CC[C@H]2C[C@@H]3CNC(=O)c2ccccc2)n1 | -2.5% | u | 44.7µM* | i
CCNC(=O)NC[C@H]1C[C@@H]2CCN1C[C@@H]2c1cc(-c2ccc(N(C)C)cc2)nc(C)n1 | 7.1%[70.6 µM] | 100µM* | 100µM* | i
COc1cc2c(cc1Oc1ccccc1)NC(=O)C21CCN(C(=O)Cc2ccccc2)CC1 | u | 39.8µM* | u | i
CCOC(=O)c1ccc(N2CC3CCC(C2)N3CC(F)(F)F)nn1 | x | -8.0% | -10.4% | x
COc1cc2c(cc1Oc1ccccc1)NC(=O)C21CCN(C(=O)c2ccccc2)CC1 | u | u | u | i
C#C[C@H]1CN2CC[C@H]1C[C@@H]2CNC(=O)Nc1cccc(C(F)(F)F)c1 | -1.7%[70.6 µM] | u | u | i
CC(=O)Nc1ccc(S(=O)(=O)NC[C@H]2C[C@@H]3CCN2C[C@@H]3c2cc(-c3ccc(N(C)C)cc3)nc(C)n2)cc1 | -2.3% | 22.4µM* | 25.1µM* | u
COc1ccccc1N1CCN(C(=O)[C@H]2CN3CCC2C[C@@H]3Cn2cc(-c3ccccc3)nn2)CC1 (some centres undefined) | 3.0% | 44.7µM* | -29.3% | i
COc1cc2c(cc1OCc1ccccc1)N(C(=O)c1ccnn1C)CC21CCN(C)CC1 | 0.4% | u | u | i
C=CCN(C)C(=O)[C@H]1CN2CCC1C[C@@H]2Cn1cc(-c2ccc(C(C)(C)C)cc2)nn1 (some centres undefined) | -2.0%[70.6 µM] | 100µM* | u | u
CSc1cccc(NC(=O)NC[C@H]2C[C@@H]3CCN2C[C@@H]3CN2CCN(c3ccccc3)CC2)c1 | -1.5% | 22.4µM* | 20µM* | i
SMILES | hNpr1 antagonist | HEK cytotox | 3T3 cytotox | FLuc inh
COc1ccc(-c2cn(C[C@H]3C[C@@H]4CCN3C[C@@H]4C(=O)N(C)C)nn2)cc1 | 4.1%[70.6 µM] | -5.3%[172 µM] | u | i
CN(C)C(=O)[C@H]1CN2CCC1C[C@@H]2Cn1cc(C2(O)CCCCC2)nn1 (some centres undefined) | -4.1%[70.6 µM] | -0.1%[172 µM] | -3.4%[174 µM] | i
CN(CCc1ccccn1)C[C@H]1CN2CC[C@H]1C[C@@H]2CNC(=O)Nc1ccccc1 | -1.1%[70.6 µM] | i | -7.1%[174 µM] | i
C=C[C@H]1CN2CC[C@H]1C[C@@H]2CNC(=O)Nc1cccc(C(F)(F)F)c1 | -0.7%[70.6 µM] | 100µM* | u | i
O=C(c1ccccc1)N1C[C@@H]2C[C@H](C1)c1c(/C=C/c3ccc(Cl)cc3)ccc(=O)n1C2 | 1.0%[70.6 µM] | 89.1µM* | u | i
COc1cc2c(cc1OCc1ccccc1)N(C(=O)C(C)C)CC21CCN(C)CC1 | 7.0%[70.6 µM] | u | 89.1µM* | i
CCNC(=O)NC[C@H]1C[C@@H]2CCN1C[C@@H]2c1cc(-c2ccccc2)nc(C)n1 | 1.8%[70.6 µM] | u | u | i
Cc1ncc2c(n1)C[C@@H]1CC[C@H]2N1C(=O)CCCc1ccccc1 | 3.6% | i | -5.3% | i
O=C(NC[C@H]1C[C@@H]2CCN1C[C@@H]2CN1CCN(c2ccccc2)CC1)Nc1ccccc1 | 4.4%[70.6 µM] | u | u | i
O=C(CCc1ccccc1)N1[C@H]2CC[C@@H]1c1cnc(-c3ccc(F)cc3)nc1C2 | u | u | u | i
CC[C@H]1CN2CC[C@H]1C[C@@H]2CNC(=O)Nc1ccc(C(C)(C)C)cc1 | -2.5%[70.6 µM] | 70.8µM* | u | i
CSc1cccc(NC(=O)NC[C@H]2C[C@@H]3CCN2C[C@@H]3CN2CCSCC2)c1 | 0.8%[70.6 µM] | u | 100µM* | i
O=C(NCc1ccco1)[C@H]1CN2CCC1C[C@@H]2Cn1cc(CO)nn1 (some centres undefined) | 0.9%[70.6 µM] | -8.6%[172 µM] | -15.7%[174 µM] | i
COc1cc2c(cc1OCc1ccccc1)N(C(=O)c1ccccc1OC)CC21CCN(C)CC1 | -1.6% | 79.4µM* | 28.2µM* | i
O=C(O)C1=NOC2CN(Cc3cccnc3)CC12 (centres undefined) | x | i | i | x
COc1cc2c(cc1OCc1ccccc1)N(C(=O)c1cccc(N(C)C)c1)CC21CCN(C)CC1 | 2.8% | u | 11.2µM* | i
COc1cc2c(cc1Oc1ccccc1)NC(=O)C21CCN(C(=O)c2cccc(O)c2)CC1 | -17.3% | 44.7µM* | u | i
COc1cc2c(cc1OCc1ccccc1)N(C(=O)C1CCC(C)CC1)CC21CCN(C)CC1 (centres undefined) | -3.4% | 28.2µM* | 20µM* | i
CSc1cccc(NC(=O)NC[C@H]2C[C@@H]3CCN2C[C@@H]3CN(C)CCc2ccccn2)c1 | -3.0% | u | 79.4µM* | i
COc1ccc(C(=O)NC[C@H]2C[C@@H]3CCN2C[C@@H]3c2cc(-c3ccc(N(C)C)cc3)nc(C)n2)cc1 | -5.7% | 25.1µM* | 39.8µM* | i
O=C(c1ccccc1)N1C[C@@H]2C[C@H](C1)c1c(-c3cncnc3)ccc(=O)n1C2 | 0.0%[70.6 µM] | 1.5%[172 µM] | 3.0%[174 µM] | i

Compound activity as filed in PubChem.
